Pf growth 96h – inhibits malaria parasite growth, 96 h; AID 504834; Potency, µM (series often up to 28.7 µM), for the others: top-dose activity change, negative = inhibition, actives largely listed as inhibitors; P. falciparum luciferase reporter growth, 96 h; hit rate 6.9% among 320,000; also: potency is read from the fitted curve at half-maximal effect; % is scaled to controls: 0 for no effect and ±100 for the full control effect
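Infected RBCs, 2% Hct / 0.05% parasitemia final; luciferase-reporter P. falciparum; cpd 96 h, 37 C, 5% CO2; luciferase detection reagent; luminescence.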
Pf growth 48h – inhibits P. falciparum growth in the first generation, 48 h. P. falciparum luciferase growth in erythrocytes, 48 h. Potency, µM (doses to about 28.7 µM), for inactives: at the highest dose activity change, negative = inhibition, most hits filed as inhibitors. hit rate 5.9% among 310,000. AID 504832; also: potency is read from the fitted curve at half-maximal effect; % is scaled to controls: 0 for no effect and ±100 for the full control effect
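Cell-based growth assay: transgenic P. falciparum expressing firefly luciferase, cultured in red cells within RPMI 1640 containing 0.5% w/v Albumax, 24 mM bicarbonate and gentamycin. A drop in luciferase activity indicates inhibition.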
NS1 inh – blocks influenza NS1 protein function. Potency, µM (series often up to 46.1 µM), for the others: top-dose activity, positive = more growth. hit rate 0.4% among 270,000. AID 2326; calls by dose curve; also: potency is read from the fitted curve at half-maximal effect; actives are rising curves; nearly all actives have a fitted effect of over 50% in size
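Growth recovery, yeast-based: influenza A NS1 expressed in S. cerevisiae causes slow growth, and suppressors are detected by OD600. The parent strain without NS1 is used as positive control.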
Shiga inhibitor – Shiga toxin inhibition. Vero cells, Shiga toxin protein synthesis inhibition reporter. inhibition, % at 38.7 µM. hit rate 9.2% among 290,000; in the data active = inhibition mostly above about 28%, no sharp cut-off; inactive = mostly below about 43%; also: 0% is about no effect
CHX counter – affects cycloheximide protein synthesis inhibition readout, counter-screen; max response, %; cell reporter, cycloheximide protein synthesis inhibition counterscreen; AID 2314; hit rate 12% among 300,000; in the data active = max response mostly above about 13%, no sharp cut-off; inactive = mostly below about 14%; also: read at 38.3 µM for the half of the compounds with a filed dose; 0% is about no effect
Giardia FBPA inh – inhibitors of Giardia lamblia fructose-1,6-bisphosphate aldolase. A8B2U2. purified Giardia FBPA. Potency, µM (series often up to 59.6 µM), inactives show top-dose activity, negative = inhibition, most hits filed as inhibitors. hit rate 0.71% among 290,000. AID 2451; also: potency is read from the fitted curve at half-maximal effect; % is scaled to controls: 0 for no effect and ±100 for the full control effect; nearly all actives have a fitted effect of over 55% in size
Target sequence (A8B2U2 whole entry, looked up): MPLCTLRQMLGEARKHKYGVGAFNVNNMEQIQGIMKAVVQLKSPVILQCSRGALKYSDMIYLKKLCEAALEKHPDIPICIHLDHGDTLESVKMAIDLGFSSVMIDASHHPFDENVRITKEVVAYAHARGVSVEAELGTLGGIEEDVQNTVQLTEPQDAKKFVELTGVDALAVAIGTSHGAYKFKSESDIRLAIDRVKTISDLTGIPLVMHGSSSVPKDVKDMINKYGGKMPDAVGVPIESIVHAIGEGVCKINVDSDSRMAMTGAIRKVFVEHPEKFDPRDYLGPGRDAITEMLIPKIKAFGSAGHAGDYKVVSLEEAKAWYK
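Giardia FBPA (40 nM reagent) was preincubated 10 min at RT with compound (up to 57.5 uM final), then substrate plus GAPDH/TPI/NAD/arsenate coupling system with diaphorase/resazurin was added; resorufin fluorescence (525/598 nm) was read after 20 min.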
NS1 inh valid – validation of influenza NS1 protein function inhibitors. shares compounds with NS1 inh. influenza NS1 function cell assay, 15-point titration. activity change, negative = inhibition, % at 32.9 µM. 1,400 tested, under 10 active. AID 492980; calls by dose curve; also: 0% is about no effect
* = called active by the depositor; [ ] = another dose, or the depositor's remark. Hits are enriched below; roughly 21% of the tested compounds scored in any of these assays. Unless noted, calls follow the shape of the dose curve; as a rule, active = well fitted curve in the direction sought with a large enough effect; inconclusive = small, poorly fitted or top-dose-only effect, or another doubt; inactive = no such curve, though single readings can be large; an effect the other way counts as inactive or inconclusive.

Results for O=C(c1cc2c(s1)-c1ccccc1OC2)N1CCCC1 ?
Pf growth 96h: 65%; NS1 inh: -219%; Shiga inhibitor: 27; CHX counter: 11; Giardia FBPA inh: -7%

How did CNC(=O)c1c(I)c(C(=O)NCC(=O)Nc2c(I)c(C(=O)O)c(I)c(C(=O)NCCO)c2I)c(I)c(N(C)C(C)=O)c1I do in these assays?
Pf growth 96h: -1%; Pf growth 48h: -22%; Giardia FBPA inh: 2%[21.7 µM]

What do the screens show for `O=C(Nc1ccc(S(=O)(=O)N2CCOCC2)cc1)C1COc2ccccc2O1` (stereo unspecified)?
Pf growth 96h: -9%; Pf growth 48h: inconclusive; NS1 inh: 3%; Shiga inhibitor: 9; CHX counter: -2; Giardia FBPA inh: 1%

What do the screens show for `CCOc1ccc(NC(=O)c2ccc(CNc3c(N4CCCC4)c(=O)c3=O)cc2)cc1`?
Pf growth 96h: inconclusive; Pf growth 48h: 19%; NS1 inh: -32%; Shiga inhibitor: 26; CHX counter: 4; Giardia FBPA inh: -7%

Results for COC(=O)c1ccc(CS(=O)(=O)c2ccccc2C)o1 ?
Pf growth 96h: 120%; Pf growth 48h: -27%; NS1 inh: 1µM*; Shiga inhibitor: -2; CHX counter: -1; Giardia FBPA inh: 3%; NS1 inh valid: 21

What do the screens show for `CCOC(=O)N1CCC(N2CC34C=CC(O3)C(C(=O)Nc3ccc(OCC)cc3)C4C2=O)CC1` (stereo unspecified)?
Pf growth 96h: inconclusive; NS1 inh: 5%; Shiga inhibitor: 25; CHX counter: -1; Giardia FBPA inh: 3%

Results for COc1ccc(NC(=O)c2cc(S(=O)(=O)N3CCc4ccccc43)cn2C)c(OC)c1 ?
Pf growth 96h: 0%; Pf growth 48h: inconclusive; NS1 inh: 4%; Shiga inhibitor: -2; CHX counter: -2; Giardia FBPA inh: -3%

What do the screens show for `Nc1ccc2nc(SCC(=O)Nc3ccc(N4CCOCC4)c(Cl)c3)sc2c1`?
Pf growth 96h: 2%; Pf growth 48h: 14%; NS1 inh: 10µM*; Shiga inhibitor: 22; CHX counter: 21*; Giardia FBPA inh: -22%; NS1 inh valid: -6

How did COc1ccc(S(=O)(=O)N2CCC(C(=O)NC3CC3)CC2)cc1OC do in these assays?
Pf growth 96h: 19%; Pf growth 48h: -22%; NS1 inh: 22%; Shiga inhibitor: -9; CHX counter: -4; Giardia FBPA inh: 4%

What do the screens show for `O=C(COc1ccc([N+](=O)[O-])cc1)Nc1ccccc1C(=O)NC1CC1`?
Pf growth 96h: 34%; Pf growth 48h: 3%

Results for CCCCc1cc(=O)oc2c3c(cc(OCC(=O)NCCCO)c12)OC(C)(C)CC3 ?
Pf growth 96h: inconclusive; Pf growth 48h: inconclusive; NS1 inh: 4%; Shiga inhibitor: -6; CHX counter: -4; Giardia FBPA inh: -5%

What do the screens show for `Cc1nn(-c2ccccc2)c(C)c1/C=N/NC(=O)c1cc(-c2ccc(Cl)s2)[nH]n1`?
Pf growth 96h: -1%; Pf growth 48h: inconclusive; NS1 inh: 8.9µM*; Shiga inhibitor: 3; CHX counter: -4; Giardia FBPA inh: 0%; NS1 inh valid: 6

What do the screens show for `O=C(CNC(=O)c1ccc(N2C(=O)c3ccccc3C2=O)cc1)OCC(=O)c1cccc2ccccc12`?
Pf growth 96h: -19%; Pf growth 48h: -11%; NS1 inh: 27%; Shiga inhibitor: 12; CHX counter: -4; Giardia FBPA inh: 7%

How did Cc1ccc(S(=O)(=O)N(C)C)cc1NC(=S)N(CCC#N)Cc1cccnc1 do in these assays?
Pf growth 96h: -11%; Pf growth 48h: 10%; Shiga inhibitor: -10; CHX counter: -9; Giardia FBPA inh: 0%

What do the screens show for `O=C(c1cccnc1)N1CCCc2ccccc21`?
Pf growth 96h: 6%; Pf growth 48h: -4%; NS1 inh: 4%; Shiga inhibitor: -6; CHX counter: -7; Giardia FBPA inh: 0%

Results for NCC1O[C@H](O[C@@H]2C(O)[C@H](O[C@H]3OC(CO)C(O)C(N)C3O)[C@@H](N)C[C@H]2N)[C@@H](N)CC1O (stereo partly specified) ?
Giardia FBPA inh: 9%

How did CC/C(=N\NC(=O)c1ccc(CN(C)S(=O)(=O)c2ccc(C)cc2)cc1)c1ccc(OC(F)F)cc1 do in these assays?
Pf growth 96h: 0%; Pf growth 48h: 3%; NS1 inh: inconclusive; Shiga inhibitor: -7; CHX counter: -2; Giardia FBPA inh: -2%; NS1 inh valid: 14

What do the screens show for `COc1ccccc1CNc1ccc(N2CCCCC2)cc1`?
Pf growth 96h: inconclusive; Pf growth 48h: inconclusive; NS1 inh: -8%; Shiga inhibitor: 45; CHX counter: 24; Giardia FBPA inh: inconclusive

Results for COCCSc1nc(N)c(NC(=O)c2ccco2)c(=O)[nH]1 ?
Pf growth 96h: 3%; Pf growth 48h: -4%; NS1 inh: 0%; Shiga inhibitor: -12; CHX counter: -2; Giardia FBPA inh: -9%

How did COc1ccc2c(c1)c(CC(=O)Nc1cc(C)ccc1C)c(C)n2C(=O)c1ccc(Cl)cc1 do in these assays?
Pf growth 96h: 12µM*; Pf growth 48h: inconclusive; NS1 inh: inconclusive; Shiga inhibitor: 10; CHX counter: 6; Giardia FBPA inh: -1%; NS1 inh valid: -6

How did Cc1ccc(S(=O)(=O)C/N=C(/NC(=S)N(c2ccccc2)c2ccccc2)c2ccccc2)cc1 do in these assays?
Pf growth 96h: inconclusive; NS1 inh: 10µM*; Shiga inhibitor: 50*; CHX counter: 22*; Giardia FBPA inh: -5%; NS1 inh valid: inconclusive

How did NC(=S)NNC(=O)c1cccc(Cl)c1 do in these assays?
Pf growth 96h: 0%; Pf growth 48h: 9%; NS1 inh: 3.2µM*; Shiga inhibitor: -6; CHX counter: 5; Giardia FBPA inh: -30%; NS1 inh valid: 7

Results for Cc1cc(Nc2ccc(F)cc2F)n2nc(C)nc2n1 ?
Pf growth 96h: 18%; Pf growth 48h: -6%; NS1 inh: 13µM*; Shiga inhibitor: 0; CHX counter: -2; Giardia FBPA inh: -3%; NS1 inh valid: -27

Results for Cc1ccc2c(c1)NCC(C(=O)NC1CCCCC1)O2 (stereo unspecified) ?
Pf growth 96h: 9%; Pf growth 48h: 17%; NS1 inh: 7.9µM*; Shiga inhibitor: -10; CHX counter: -3; Giardia FBPA inh: -2%; NS1 inh valid: 1

What do the screens show for `O=C(CCC(=O)c1ccc(Cl)cc1)OCC(=O)c1ccccc1`?
Pf growth 96h: inconclusive; Pf growth 48h: 9%; NS1 inh: -14%; Shiga inhibitor: 2; CHX counter: -4; Giardia FBPA inh: 5%

Results for Cc1cc(F)ccc1S(=O)(=O)Nc1ccccc1C(=O)N1CCCC1 ?
Pf growth 96h: -7%; Pf growth 48h: -5%

What do the screens show for `Cc1ccc(S(=O)(=O)N2CCN(CCOc3cccc(C)c3)CC2)cc1`?
Pf growth 96h: -30%; Pf growth 48h: inconclusive

Screening results: PubChem, National Center for Advancing Translational Sciences (NCATS)
